In publication PMC7862700, “An all-to-all approach to the identification of sequence-specific readers for epigenetic DNA modifications on cytosine”:

What was measured:
Assay in all cases: DAPPL (digital affinity profiling via proximity ligation, sequencing); 10 mM Tris-HCl pH 7.5, 50 mM NaCl, 1 mM DTT, 4% glycerol, room temperature, 30 min; GST-TFs on glutathione beads, 16-mer random dsDNA library, 0.1% formaldehyde crosslink after washing; high values mean tight binding
[1] = target: T1, FLI1 (Homo sapiens, UniProt Q01543 1-452); conditions: protein: recombinant; tags: N-terminal GST; dsDNA, one strand shown
T1 sequence: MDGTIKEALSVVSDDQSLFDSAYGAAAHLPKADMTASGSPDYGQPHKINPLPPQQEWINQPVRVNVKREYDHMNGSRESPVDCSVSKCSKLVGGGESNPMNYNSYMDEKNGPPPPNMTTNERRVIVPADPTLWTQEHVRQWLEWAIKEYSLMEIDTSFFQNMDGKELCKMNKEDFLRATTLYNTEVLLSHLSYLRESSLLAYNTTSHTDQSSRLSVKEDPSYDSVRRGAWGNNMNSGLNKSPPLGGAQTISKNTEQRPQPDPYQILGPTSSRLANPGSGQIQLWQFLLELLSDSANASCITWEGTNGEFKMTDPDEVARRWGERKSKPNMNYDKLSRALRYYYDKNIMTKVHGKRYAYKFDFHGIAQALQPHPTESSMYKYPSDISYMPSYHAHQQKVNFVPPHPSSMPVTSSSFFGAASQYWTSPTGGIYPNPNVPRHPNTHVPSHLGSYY
Outline: (§1)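 Each value of binding signal is a hexamer's read frequency for a factor divided by the same hexamer's frequency in the tag-only sample. Barcoded, bead-captured GST fusions of human transcription factors made in yeast were pooled with that sample and incubated with 200 nmole of a random double-stranded 16-mer DNA library in Tris/NaCl/DTT/glycerol buffer at room temperature for 30 min. Washing, 0.1% formaldehyde crosslinking, proximity ligation, PCR and Illumina NextSeq500 sequencing followed.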

[2] = target: T2, ELK1 (Homo sapiens, UniProt P19419 1-428); conditions: protein: recombinant; tags: N-terminal GST; dsDNA, one strand shown
T2 sequence: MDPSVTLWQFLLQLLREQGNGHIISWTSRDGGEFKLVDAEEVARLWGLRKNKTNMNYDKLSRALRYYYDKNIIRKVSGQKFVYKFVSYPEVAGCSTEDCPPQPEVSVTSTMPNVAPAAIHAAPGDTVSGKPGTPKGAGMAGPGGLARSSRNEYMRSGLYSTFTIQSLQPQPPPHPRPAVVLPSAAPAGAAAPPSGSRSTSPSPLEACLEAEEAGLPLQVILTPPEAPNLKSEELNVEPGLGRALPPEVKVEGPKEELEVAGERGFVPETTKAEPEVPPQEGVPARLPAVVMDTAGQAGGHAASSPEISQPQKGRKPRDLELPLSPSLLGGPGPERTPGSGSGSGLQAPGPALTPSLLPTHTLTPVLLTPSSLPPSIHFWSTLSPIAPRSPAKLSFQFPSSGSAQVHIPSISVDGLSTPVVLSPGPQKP
Outline: as §1

[3] = target: T3, GABPA (Homo sapiens, UniProt Q06546 1-454); conditions: protein: recombinant; tags: N-terminal GST; dsDNA, one strand shown
T3 sequence: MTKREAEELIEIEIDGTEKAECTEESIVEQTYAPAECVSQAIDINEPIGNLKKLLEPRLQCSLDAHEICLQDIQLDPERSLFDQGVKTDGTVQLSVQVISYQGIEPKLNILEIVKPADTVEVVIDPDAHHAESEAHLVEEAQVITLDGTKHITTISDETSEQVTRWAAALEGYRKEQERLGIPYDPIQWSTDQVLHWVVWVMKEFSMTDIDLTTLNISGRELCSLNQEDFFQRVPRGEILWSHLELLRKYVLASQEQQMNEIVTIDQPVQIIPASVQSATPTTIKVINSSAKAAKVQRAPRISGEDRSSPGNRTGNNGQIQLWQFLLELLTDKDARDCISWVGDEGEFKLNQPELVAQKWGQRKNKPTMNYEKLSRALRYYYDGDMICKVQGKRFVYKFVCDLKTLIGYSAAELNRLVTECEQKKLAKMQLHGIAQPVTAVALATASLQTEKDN
Outline: as §1

[4] = target: T4, ERG (Homo sapiens, UniProt P11308 1-479); conditions: protein: recombinant; tags: N-terminal GST; dsDNA, one strand shown
T4 sequence: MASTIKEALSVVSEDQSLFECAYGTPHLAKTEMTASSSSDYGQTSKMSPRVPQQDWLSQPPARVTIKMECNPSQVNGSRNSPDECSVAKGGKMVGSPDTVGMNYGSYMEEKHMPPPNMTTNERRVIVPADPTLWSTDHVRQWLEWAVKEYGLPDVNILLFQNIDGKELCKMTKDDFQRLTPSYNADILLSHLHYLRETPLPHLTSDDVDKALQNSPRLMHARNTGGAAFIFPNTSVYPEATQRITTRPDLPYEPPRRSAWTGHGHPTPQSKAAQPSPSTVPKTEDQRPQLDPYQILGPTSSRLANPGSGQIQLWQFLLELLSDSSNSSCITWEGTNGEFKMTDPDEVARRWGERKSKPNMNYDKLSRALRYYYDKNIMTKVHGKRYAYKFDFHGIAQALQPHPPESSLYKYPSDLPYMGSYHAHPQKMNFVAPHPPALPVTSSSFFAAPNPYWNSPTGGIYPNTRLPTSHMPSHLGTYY
Outline: as §1

[5] = target: ELF1 (Homo sapiens, UniProt P32519 1-619); conditions: protein: recombinant; tags: N-terminal GST; dsDNA, one strand shown
Outline: as §1

[6] = target: T5, EHF (Homo sapiens, UniProt Q9NZC4 1-300); conditions: protein: recombinant; tags: N-terminal GST; dsDNA, one strand shown
T5 sequence: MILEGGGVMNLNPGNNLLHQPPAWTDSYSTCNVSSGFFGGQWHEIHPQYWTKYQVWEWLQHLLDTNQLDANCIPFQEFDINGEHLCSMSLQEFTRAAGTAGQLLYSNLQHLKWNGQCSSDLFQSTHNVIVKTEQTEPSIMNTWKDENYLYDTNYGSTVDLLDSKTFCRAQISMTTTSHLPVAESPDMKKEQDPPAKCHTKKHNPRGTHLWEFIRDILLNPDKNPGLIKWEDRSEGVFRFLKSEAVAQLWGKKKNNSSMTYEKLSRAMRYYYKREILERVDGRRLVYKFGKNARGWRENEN
Outline: as §1

[7] = target: SPI1 (Homo sapiens, UniProt P17947 1-270); conditions: protein: recombinant; tags: N-terminal GST; dsDNA, one strand shown
Outline: as §1

[8] = target: SPIB (Homo sapiens, UniProt Q01892 1-262); conditions: protein: recombinant; tags: N-terminal GST; dsDNA, one strand shown
Outline: as §1

[9] = target: T6, ELK3 (Homo sapiens, UniProt P41970 1-407); conditions: protein: recombinant; tags: N-terminal GST; dsDNA, one strand shown
T6 sequence: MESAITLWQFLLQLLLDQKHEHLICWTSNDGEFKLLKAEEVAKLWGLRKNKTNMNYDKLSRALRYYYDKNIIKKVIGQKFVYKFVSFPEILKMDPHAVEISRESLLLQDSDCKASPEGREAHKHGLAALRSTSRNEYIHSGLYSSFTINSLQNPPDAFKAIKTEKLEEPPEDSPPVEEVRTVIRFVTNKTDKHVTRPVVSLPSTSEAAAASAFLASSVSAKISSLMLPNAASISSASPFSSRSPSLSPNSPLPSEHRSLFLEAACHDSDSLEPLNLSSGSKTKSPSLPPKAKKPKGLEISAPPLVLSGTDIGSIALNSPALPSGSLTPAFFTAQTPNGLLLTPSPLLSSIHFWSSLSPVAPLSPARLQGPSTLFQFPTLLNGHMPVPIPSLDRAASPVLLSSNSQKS
Outline: as §1

[10] = target: T7, FEV (Homo sapiens, UniProt Q99581 1-238); conditions: protein: recombinant; tags: N-terminal GST; dsDNA, one strand shown
T7 sequence: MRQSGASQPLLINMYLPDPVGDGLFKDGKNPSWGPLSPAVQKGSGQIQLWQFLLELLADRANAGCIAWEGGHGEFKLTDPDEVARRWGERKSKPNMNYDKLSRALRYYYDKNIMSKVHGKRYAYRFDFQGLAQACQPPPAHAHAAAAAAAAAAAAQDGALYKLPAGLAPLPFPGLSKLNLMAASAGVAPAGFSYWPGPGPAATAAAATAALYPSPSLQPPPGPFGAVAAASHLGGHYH
Outline: as §1

[11] = target: ETV5 (Homo sapiens, UniProt P41161 1-510); conditions: protein: recombinant; tags: N-terminal GST; dsDNA, one strand shown
Outline: as §1

[12] = target: HSF1 (Homo sapiens, UniProt Q00613 1-529); conditions: protein: recombinant; tags: N-terminal GST; chain copies: 3; dsDNA, one strand shown
Outline: as §1

[13] = target: T8, SPIC (Homo sapiens, UniProt Q8N5J4 1-248); conditions: protein: recombinant; tags: N-terminal GST; dsDNA, one strand shown
T8 sequence: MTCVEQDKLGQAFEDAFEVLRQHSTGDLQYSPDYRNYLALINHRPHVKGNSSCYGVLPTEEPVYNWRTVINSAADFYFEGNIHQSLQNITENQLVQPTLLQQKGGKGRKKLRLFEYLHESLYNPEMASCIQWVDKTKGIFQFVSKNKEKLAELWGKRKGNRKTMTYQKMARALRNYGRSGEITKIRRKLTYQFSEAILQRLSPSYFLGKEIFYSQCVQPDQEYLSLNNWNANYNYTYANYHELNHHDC
Outline: as §1

[14] = target: ELF4 (Homo sapiens, UniProt Q99607 1-663); conditions: protein: recombinant; tags: N-terminal GST; dsDNA, one strand shown
Outline: as §1

[15] = target: T9, ELK4 (Homo sapiens, UniProt P28324-2 1-405); conditions: protein: recombinant; tags: N-terminal GST; dsDNA, one strand shown
T9 sequence: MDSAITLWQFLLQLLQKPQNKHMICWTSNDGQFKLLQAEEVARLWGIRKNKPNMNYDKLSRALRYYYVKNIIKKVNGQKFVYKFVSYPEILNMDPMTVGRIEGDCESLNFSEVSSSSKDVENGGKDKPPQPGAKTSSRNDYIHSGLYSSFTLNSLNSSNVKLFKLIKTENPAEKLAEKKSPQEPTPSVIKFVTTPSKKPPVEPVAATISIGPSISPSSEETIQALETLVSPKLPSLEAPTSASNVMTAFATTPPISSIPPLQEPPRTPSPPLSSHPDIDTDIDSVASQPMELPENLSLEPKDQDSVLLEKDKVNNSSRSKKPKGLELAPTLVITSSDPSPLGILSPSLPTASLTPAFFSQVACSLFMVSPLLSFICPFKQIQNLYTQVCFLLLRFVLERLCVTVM
Outline: as §1

[16] = target: T10, ETV2 (Homo sapiens, UniProt O00321 1-342); conditions: protein: recombinant; tags: N-terminal GST; dsDNA, one strand shown
T10 sequence: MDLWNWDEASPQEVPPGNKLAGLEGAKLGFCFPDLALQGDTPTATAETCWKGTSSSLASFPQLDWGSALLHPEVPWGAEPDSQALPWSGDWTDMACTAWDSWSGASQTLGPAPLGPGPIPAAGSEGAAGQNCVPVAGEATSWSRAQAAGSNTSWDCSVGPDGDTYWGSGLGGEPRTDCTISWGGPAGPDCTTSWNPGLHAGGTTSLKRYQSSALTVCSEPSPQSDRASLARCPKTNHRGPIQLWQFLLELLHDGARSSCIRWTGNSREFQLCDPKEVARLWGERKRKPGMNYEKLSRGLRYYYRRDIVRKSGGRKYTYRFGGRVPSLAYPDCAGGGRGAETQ
Outline: as §1

[17] = target: T11, ELF3 (Homo sapiens, UniProt P78545 1-371); conditions: protein: recombinant; tags: N-terminal GST; dsDNA, one strand shown
T11 sequence: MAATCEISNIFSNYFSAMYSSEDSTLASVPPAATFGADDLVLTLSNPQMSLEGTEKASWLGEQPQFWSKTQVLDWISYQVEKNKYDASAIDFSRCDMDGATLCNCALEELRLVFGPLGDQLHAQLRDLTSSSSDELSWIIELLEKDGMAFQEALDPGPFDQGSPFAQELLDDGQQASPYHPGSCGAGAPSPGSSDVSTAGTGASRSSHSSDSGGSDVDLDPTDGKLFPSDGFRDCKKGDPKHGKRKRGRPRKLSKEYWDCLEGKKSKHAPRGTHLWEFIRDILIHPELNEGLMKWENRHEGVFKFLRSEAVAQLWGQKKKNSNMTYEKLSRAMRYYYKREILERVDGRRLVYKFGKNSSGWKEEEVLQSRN
Outline: as §1

[18] = target: CRX (Homo sapiens, UniProt O43186 1-299); conditions: protein: recombinant; tags: N-terminal GST; dsDNA, one strand shown
Outline: as §1

[19] = target: ETV1 (Homo sapiens, UniProt P50549 1-477); conditions: protein: recombinant; tags: N-terminal GST; dsDNA, one strand shown
Outline: as §1

Sequence of ETV5 (P41161 whole entry): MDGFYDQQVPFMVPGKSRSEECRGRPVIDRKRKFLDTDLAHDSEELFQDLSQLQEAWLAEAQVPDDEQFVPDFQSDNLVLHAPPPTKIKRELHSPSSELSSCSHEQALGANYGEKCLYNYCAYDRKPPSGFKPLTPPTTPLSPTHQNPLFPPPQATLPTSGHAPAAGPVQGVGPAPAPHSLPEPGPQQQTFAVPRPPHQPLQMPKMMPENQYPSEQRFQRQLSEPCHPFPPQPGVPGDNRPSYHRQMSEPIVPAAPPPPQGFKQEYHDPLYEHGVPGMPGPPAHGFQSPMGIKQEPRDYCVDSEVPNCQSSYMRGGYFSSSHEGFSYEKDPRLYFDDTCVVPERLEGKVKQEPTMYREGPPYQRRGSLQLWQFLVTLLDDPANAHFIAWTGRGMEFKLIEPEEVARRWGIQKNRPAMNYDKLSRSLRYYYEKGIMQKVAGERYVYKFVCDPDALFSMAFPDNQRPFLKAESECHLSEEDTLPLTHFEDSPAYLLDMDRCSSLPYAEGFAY
Sequence of ELF4 (Q99607 whole entry): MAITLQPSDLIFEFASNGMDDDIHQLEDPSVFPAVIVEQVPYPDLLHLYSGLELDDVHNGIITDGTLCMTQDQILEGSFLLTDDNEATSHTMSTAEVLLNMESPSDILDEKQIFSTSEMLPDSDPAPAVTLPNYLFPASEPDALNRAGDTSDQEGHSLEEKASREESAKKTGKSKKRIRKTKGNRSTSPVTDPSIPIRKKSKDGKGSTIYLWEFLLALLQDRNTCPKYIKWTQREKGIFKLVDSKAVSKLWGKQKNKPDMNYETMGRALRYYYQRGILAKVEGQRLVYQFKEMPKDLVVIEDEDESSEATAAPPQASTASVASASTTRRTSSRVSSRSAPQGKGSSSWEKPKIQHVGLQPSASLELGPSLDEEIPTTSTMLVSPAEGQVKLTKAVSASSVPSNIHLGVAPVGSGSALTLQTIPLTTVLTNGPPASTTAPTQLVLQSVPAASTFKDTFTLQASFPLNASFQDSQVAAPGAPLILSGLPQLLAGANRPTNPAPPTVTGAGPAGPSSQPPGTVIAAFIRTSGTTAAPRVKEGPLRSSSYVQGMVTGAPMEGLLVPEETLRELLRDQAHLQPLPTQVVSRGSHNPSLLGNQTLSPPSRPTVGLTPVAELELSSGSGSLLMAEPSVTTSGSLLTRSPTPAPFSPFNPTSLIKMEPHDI
Sequence of HSF1 (Q00613 whole entry): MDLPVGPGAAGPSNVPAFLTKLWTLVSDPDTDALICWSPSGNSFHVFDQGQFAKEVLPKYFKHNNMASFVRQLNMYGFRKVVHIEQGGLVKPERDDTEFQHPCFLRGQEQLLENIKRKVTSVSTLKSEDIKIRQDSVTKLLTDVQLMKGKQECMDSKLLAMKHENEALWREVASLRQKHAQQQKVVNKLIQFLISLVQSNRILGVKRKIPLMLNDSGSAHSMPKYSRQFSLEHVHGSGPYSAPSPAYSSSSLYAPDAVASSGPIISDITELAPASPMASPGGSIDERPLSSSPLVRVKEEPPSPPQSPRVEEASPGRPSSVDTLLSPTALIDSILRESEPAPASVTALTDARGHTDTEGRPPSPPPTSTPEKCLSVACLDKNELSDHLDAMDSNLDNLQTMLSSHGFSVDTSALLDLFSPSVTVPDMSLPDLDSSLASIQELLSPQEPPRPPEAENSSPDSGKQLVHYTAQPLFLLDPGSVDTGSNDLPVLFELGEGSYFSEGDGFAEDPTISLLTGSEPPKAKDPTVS
Sequence of ELF1 (P32519 whole entry): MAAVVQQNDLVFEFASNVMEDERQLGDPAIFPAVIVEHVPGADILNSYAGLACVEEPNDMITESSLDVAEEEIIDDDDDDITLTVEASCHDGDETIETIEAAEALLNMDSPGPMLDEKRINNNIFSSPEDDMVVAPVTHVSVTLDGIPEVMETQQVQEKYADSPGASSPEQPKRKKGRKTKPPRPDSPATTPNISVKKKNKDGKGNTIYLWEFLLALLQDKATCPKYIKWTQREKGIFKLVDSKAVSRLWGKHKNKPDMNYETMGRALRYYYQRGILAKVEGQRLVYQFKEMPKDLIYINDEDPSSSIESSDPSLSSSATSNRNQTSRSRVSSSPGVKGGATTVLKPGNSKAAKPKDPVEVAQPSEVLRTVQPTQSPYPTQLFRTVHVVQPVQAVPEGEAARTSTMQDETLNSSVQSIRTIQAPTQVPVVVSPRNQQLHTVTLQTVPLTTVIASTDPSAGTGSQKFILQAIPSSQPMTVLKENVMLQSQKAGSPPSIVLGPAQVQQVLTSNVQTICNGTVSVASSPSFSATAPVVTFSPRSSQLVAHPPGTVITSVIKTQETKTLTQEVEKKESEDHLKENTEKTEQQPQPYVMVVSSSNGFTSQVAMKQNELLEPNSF
Sequence of CRX (O43186 whole entry): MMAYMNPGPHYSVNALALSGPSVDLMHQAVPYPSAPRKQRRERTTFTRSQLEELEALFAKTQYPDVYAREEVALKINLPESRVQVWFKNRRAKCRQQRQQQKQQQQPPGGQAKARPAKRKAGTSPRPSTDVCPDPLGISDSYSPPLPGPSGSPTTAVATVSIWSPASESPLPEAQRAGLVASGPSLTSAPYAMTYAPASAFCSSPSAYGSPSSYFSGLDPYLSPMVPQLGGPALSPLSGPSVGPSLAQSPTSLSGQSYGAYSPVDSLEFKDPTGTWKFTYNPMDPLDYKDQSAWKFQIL
Sequence of SPIB (Q01892 whole entry): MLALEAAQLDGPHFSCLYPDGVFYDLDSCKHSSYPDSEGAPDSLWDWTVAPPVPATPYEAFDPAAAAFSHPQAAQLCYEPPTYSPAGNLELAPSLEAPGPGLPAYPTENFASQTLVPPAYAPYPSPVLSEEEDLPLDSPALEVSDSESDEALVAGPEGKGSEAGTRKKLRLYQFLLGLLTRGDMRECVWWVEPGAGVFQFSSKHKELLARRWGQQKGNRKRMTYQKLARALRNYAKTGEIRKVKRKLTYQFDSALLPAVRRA
Sequence of ETV1 (P50549 whole entry): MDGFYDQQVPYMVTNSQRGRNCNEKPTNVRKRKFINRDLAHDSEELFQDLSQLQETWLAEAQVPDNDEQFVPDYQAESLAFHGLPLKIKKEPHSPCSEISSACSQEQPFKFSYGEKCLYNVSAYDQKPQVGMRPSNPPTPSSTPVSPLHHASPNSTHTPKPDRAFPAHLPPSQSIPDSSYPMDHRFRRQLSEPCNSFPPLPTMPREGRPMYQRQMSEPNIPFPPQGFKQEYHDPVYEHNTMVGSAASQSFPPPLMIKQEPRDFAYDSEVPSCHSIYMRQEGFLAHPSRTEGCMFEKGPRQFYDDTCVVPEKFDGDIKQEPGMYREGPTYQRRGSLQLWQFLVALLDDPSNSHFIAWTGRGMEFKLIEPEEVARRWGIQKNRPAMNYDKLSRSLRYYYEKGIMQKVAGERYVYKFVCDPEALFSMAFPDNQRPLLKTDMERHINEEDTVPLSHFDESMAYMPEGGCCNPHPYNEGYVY

CTCCGC
binding signal [1]: 1.51 fold enrichment (6-mer frequency, TF over GST control) | binding signal [2]: 1.63 fold enrichment (6-mer frequency, TF over GST control) | binding signal [3]: 1.58 fold enrichment (6-mer frequency, TF over GST control) | binding signal [4]: 1.38 fold enrichment (6-mer frequency, TF over GST control) | binding signal [5]: 1.56 fold enrichment (6-mer frequency, TF over GST control) | binding signal [6]: 1.37 fold enrichment (6-mer frequency, TF over GST control) | binding signal [7]: 1.56 fold enrichment (6-mer frequency, TF over GST control) | binding signal [8]: 1.37 fold enrichment (6-mer frequency, TF over GST control) | binding signal [9]: 1.5 fold enrichment (6-mer frequency, TF over GST control) | binding signal [10]: 1.43 fold enrichment (6-mer frequency, TF over GST control) | binding signal [11]: 1.52 fold enrichment (6-mer frequency, TF over GST control) | binding signal [12]: 1.15 fold enrichment (6-mer frequency, TF over GST control) | binding signal [13]: 1.51 fold enrichment (6-mer frequency, TF over GST control) | binding signal [14]: 1.67 fold enrichment (6-mer frequency, TF over GST control) | binding signal [15]: 1.39 fold enrichment (6-mer frequency, TF over GST control) | binding signal [16]: 1.57 fold enrichment (6-mer frequency, TF over GST control) | binding signal [17]: 1.38 fold enrichment (6-mer frequency, TF over GST control) | binding signal [18]: 1.3 fold enrichment (6-mer frequency, TF over GST control) | binding signal [19]: 1.56 fold enrichment (6-mer frequency, TF over GST control)
